Bioassay records deposited in PubChem BioAssay by National Center for Advancing Translational Sciences (NCATS).
An excerpt weighted towards active compounds, which were near 2.9% of everything screened.
Pol iota inh – qHTS for Inhibitors of Polymerase Iota; DNA polymerase iota (Homo sapiens), Q9UNA4; Pol iota fluorescent replication assay, 10 min; Potency, µM (doses to about 115 µM), inactives show at the highest dose activity, negative = inhibition, usual class: inhibitors; hit rate 1% among 390,000; further: potency means the concentration at half of the fitted maximal effect
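Pol iota at 10 nM preincubated 15 min with compounds at room temperature; reaction started with fluorescent substrate, 50 nM final. Fluorescence read kinetically at 0 and 10 min; buffer-only wells as negative control.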
POLK inh – qHTS for Inhibitors of Polymerase Kappa; hit rate 0.53% among 400,000; purified Pol kappa, fluorescent DNA synthesis assay, 10 min; DNA polymerase kappa (Homo sapiens), Q9UBT6; Potency, µM (series often up to 107 µM), for the others: at the top dose activity, negative = inhibition, actives largely listed as inhibitors; further: potency means the concentration at half of the fitted maximal effect; on the % scale 0 is the no-effect control and ±100 the full control effect
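Here, compound and 10 nM enzyme are combined for 15 min at room temperature; adding 50 nM substrate (final) starts DNA synthesis, tracked by fluorescence at 0 and 10 min against buffer-only wells.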
Pol beta inh – qHTS Assay for Inhibitors of DNA Polymerase Beta; P06746; Pol beta primer extension/strand displacement, fluorescence kinetic; Potency, µM (titrated, usually from 114 µM), without a hit: at the top dose activity change, negative = inhibition, usual class: inhibitors; hit rate 1.3% among 340,000; AID 485314, 2010; further: potency means the concentration at half of the fitted maximal effect; on the % scale 0 is the no-effect control and ±100 the full control effect
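Curves were derived by four-parameter Hill fits of normalized qHTS data. The kinetic fluorescent primer-extension read was taken at 0 and 10 min after 50 nM substrate, following a 15 min room-temperature preincubation of 10 nM enzyme with compounds.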
PI5P4K alpha inh – qHTS for Inhibitors of phosphatidylinositol 5-phosphate 4-kinase (PI5P4K); AID 652105, 2013; Phosphatidylinositol 5-phosphate 4-kinase type-2 alpha (Homo sapiens), P48426; PI5P4Kalpha enzyme, ADP-Glo luminescence, 60 min; active compounds read low; hit rate 1.2% among 330,000; max response, %; active means max response of -50% or lower; inconclusive means between -30% and -50%; inactive means -30% or higher; further: value at the top dose of about 77 µM; on the % scale 0 is the no-effect control and ±100 the full control effect
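Compounds were pin-transferred onto PI5P4Kalpha and substrate in HEPES pH 7.4 buffer with EGTA, CHAPS and 5% DMSO. ATP (5 microM final) started the reaction, which ran 60 minutes at room temperature before ADP-Glo detection.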
POLH inh – qHTS for Inhibitors of Polymerase Eta. DNA polymerase eta (Homo sapiens), Q9Y253. recombinant Pol eta, fluorescent DNA replication assay. Potency, µM (doses to about 114 µM), inactives show top-dose activity change, negative = inhibition, hits mostly inhibitors. hit rate 1.2% among 390,000; further: potency means the concentration at half of the fitted maximal effect; on the % scale 0 is the no-effect control and ±100 the full control effect
Target sequence (Q9Y253 whole entry, looked up): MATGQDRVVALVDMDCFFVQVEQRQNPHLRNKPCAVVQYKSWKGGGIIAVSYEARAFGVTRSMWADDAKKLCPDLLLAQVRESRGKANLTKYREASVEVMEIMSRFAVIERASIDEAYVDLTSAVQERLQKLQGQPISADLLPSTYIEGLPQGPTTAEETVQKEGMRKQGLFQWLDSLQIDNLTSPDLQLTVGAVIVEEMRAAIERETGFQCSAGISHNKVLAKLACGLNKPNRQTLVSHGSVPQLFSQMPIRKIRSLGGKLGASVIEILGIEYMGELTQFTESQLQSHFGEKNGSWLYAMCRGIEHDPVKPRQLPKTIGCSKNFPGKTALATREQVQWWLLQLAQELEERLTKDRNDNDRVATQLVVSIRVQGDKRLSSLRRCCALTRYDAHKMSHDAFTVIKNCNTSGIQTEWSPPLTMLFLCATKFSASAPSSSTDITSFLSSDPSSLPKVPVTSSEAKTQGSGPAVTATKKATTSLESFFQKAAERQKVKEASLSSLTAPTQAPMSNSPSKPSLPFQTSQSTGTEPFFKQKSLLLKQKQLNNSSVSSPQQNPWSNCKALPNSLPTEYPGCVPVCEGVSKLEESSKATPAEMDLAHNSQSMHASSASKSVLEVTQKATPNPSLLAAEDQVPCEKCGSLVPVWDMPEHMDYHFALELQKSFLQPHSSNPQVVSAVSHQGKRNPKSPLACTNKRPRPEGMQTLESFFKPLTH
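Fluorescent replication assay: 50 nM final substrate added after a 15 min room-temperature compound preincubation with 10 nM enzyme. Signal taken at 0 min and again at 10 min.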
12-LOX inh – Primary qHTS assay for inhibitors of human arachidonate 12S-lipoxygenase (ALOX12): Round 2. Polyunsaturated fatty acid lipoxygenase ALOX12 (Homo sapiens), P18054. purified 12hLO, xylenol orange hydroperoxide absorbance. Potency, µM (top dose mostly 108 µM), for the others: at the top dose activity change, negative = inhibition, most hits filed as inhibitors. hit rate 1.1% among 580,000; further: potency means the concentration at half of the fitted maximal effect; on the % scale 0 is the no-effect control and ±100 the full control effect
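Hydroperoxide product was detected by ferrous iron/xylenol orange as the 573 to 405 nm absorbance ratio. Arachidonic acid at 40 uM (final) was turned over for 30 min at room temperature by 150 nM human 12hLO, pH 7.0 Hepes buffer, after 15 min compound preincubation.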
* = called active by the depositor; ? = inconclusive; . = no result shown; [ ] = remark or other dose. Unless noted, the call rests on the fitted dose curve; in most records, active means well fitted inhibition curve with a large enough effect; inconclusive means small, poorly fitted or top-dose-only effect, or another doubt; inactive means no such curve, though single readings can be large or run the other way.

SMILES | Pol iota inh | POLK inh | Pol beta inh | PI5P4K alpha inh | POLH inh | 12-LOX inh
O=C(/C=C/c1ccco1)c1ccccc1O | 50% | 3% | 2% | -4 | -12% | ?
CNc1ccnc(-c2ccccc2C)n1 | . | 2%[60.1 µM] | . | . | . | ?
Cc1nn(Cc2ccccc2F)c(C)c1NC(=O)NC1CCCCC1 | . | . | . | . | . | 23%
COc1cc(/C=C/C(=O)c2ccc(NS(=O)(=O)c3ccc(C)cc3)cc2)ccc1OC(F)F | -19% | -9% | -1% | 12 | ? | 1%
S=c1[nH]c2ccccc2n1CCOc1ccccc1 | 13% | -1% | 11% | -1 | -14% | 40µM*
O=C1NCc2ccccc2CC12CCN(Cc1ccc(Cl)cc1)C2 (centres undefined) | . | . | . | . | . | 22µM*
C/C(=N\NC(=O)c1ccc(NS(=O)(=O)c2cccs2)cc1)c1ccc(O)cc1O | 52% | -18% | 37% | -96* | -12% | -1%
CCOC1=C2[C@H](c3ccccc3Cl)N(S(=O)(=O)c3ccc(C)cc3)C[C@H]2C(C#N)(C#N)C(C#N)(C#N)C1 | . | . | . | -62* | . | ?
Nc1nccnc1C(=O)OCC(=O)NCCc1ccc(S(N)(=O)=O)cc1 | 22µM* | -21% | . | -19 | ? | -31%
CCOc1ccc(CNC(=S)N/N=C/c2ccc(OC)c(OC)c2)cc1 | -2% | -10% | 1% | -2 | -12% | 14µM*
CC(C)OCCCNC(=O)COc1ccc2c(-c3ccccc3)cc(=O)oc2c1 | . | . | . | . | . | 7%
Nc1cc(N)cc(-c2nc3ccccc3[nH]2)c1 | 16% | -4% | -1% | -64* | ? | -14%
CCOc1ncccc1C(=O)Nc1cc(S(=O)(=O)N(C)C)ccc1C | . | . | . | . | . | 1%
CCC(CC)c1nnc(NC(=O)Cc2cccs2)s1 | -15% | -18% | ? | ? | 79µM* | ?
O/N=C/c1ccccc1Br | . | . | . | . | . | -2%
CCCCC[C@@H]1C=C(C(=O)O)[C@H](c2ccc(CC)cc2)N1S(=O)(=O)c1ccc(C)cc1 | ? | -25% | . | 16 | -11% | -111%
O=C(Nc1ccc2nc(-c3ccco3)c(-c3ccco3)nc2c1)N1CCCC1 | 3.2µM* | 32µM* | . | . | . | .
COC(=O)CO[C@@H]1CO[C@H]2[C@@H]1OC[C@@H]2NC(=S)Nc1cc(C)cc(C)c1 | . | . | . | . | . | 71µM*
CC(C)(C)C1CCc2c(sc(NC(=O)C3CC=CCC3C(=O)O)c2C#N)C1 (centres undefined) | 6% | -15% | 71µM* | 2 | ? | -25%
CC(=O)C1=C(C)NC(SCC(=O)c2ccccc2)=C(C#N)C1CC(C)C (centres undefined) | ? | -5% | -17% | ? | -18% | 7.9µM*
Cc1ccccc1OCc1nnc(SCC(=O)O)n1-c1cccc(Cl)c1 | -11% | -14% | 31% | -53* | -4% | ?
C=CCNC(=O)NC(=O)CN(C)Cc1cc(C)on1 | . | . | . | . | . | 17%
O=C(CSc1nc(=O)n2cc(Cl)ccc2n1)Nc1ccc2c(c1)OCO2 | ? | -42% | . | ? | 20µM* | ?
Cc1nnc(SCC(=O)N/N=C/c2cc(Cl)c(O)c(Cl)c2)s1 | -7% | -11% | -6% | -79* | ? | -14%
O=c1[nH][nH]c2c(N=Cc3ccccc3O)ccc(F)c12 | 0.89µM* | 4µM* | 7.1µM* | -103* | 3.2µM* | .
SMILES | Pol iota inh | POLK inh | Pol beta inh | PI5P4K alpha inh | POLH inh | 12-LOX inh
Cc1nc(SCCc2nc3ccccc3[nH]2)c2oc3ccccc3c2n1 | -7% | -2% | . | . | -6% | 14µM*
Nc1ccc(-c2nc3ccc(N)cc3[nH]2)cc1 | -16% | 79µM* | -30% | -19 | -12% | 8%
Clc1ccccc1Nc1nc2ccccc2o1 | 9% | -13% | . | -4 | -5% | 0%
CS(=O)(=O)Nc1ccc(C2=NN(C(=O)CCC(=O)O)C(c3ccc(F)cc3)C2)cc1 (centres undefined) | . | . | . | . | . | -7%
Cc1ccccc1NC(=O)C(C#N)C(=O)/C=C/c1ccccc1 (centres undefined) | . | . | . | . | . | 6%
Cc1sc2cc3c(c(C(=O)c4ccccc4)[n+]2c1C)-c1cccc2cccc-3c12 | 39% | -9% | ? | -7 | ? | ?
FC(F)(F)c1nnc2ccc(NCc3ccccc3)nn12 | 8% | -18% | 1% | 2 | 2% | -8%
Cc1csc(NC(=O)c2sccc2-c2ccccc2)n1 | . | . | . | . | . | -14%
COc1ccc2[nH]c3nc(SCC(=O)Nc4cccc(NC(C)=O)c4)nnc3c2c1 | ? | -20% | 35µM* | -1 | 0% | 32%
CCOc1ccc(Nc2n[nH]c(=S)s2)cc1 | 4% | -9% | 12%[57.1 µM] | -76* | -8% | ?
CN(C)c1ccc(C=C2c3ccccc3-c3ccccc32)cc1 | 2% | -21% | . | . | . | .
O=c1[nH]c(/C=C\c2cccnc2)c([N+](=O)[O-])c(=O)[nH]1 | 22% | -2% | -8% | ? | -5% | ?
O=C(CC1(C(=O)O)CCCCC1)Nc1ccc(NS(=O)(=O)c2ccc(F)cc2)cc1 | . | . | . | . | . | 27%
O=C(CSc1ccc(Cl)cc1)Nc1ccc(-c2nc3ccccc3[nH]2)cc1 | -44% | -16% | 32µM* | ? | ? | -5%
COc1ccc(-c2csc(NC(=O)C(CC(=O)O)N3CCOCC3)n2)cc1 (centres undefined) | ? | 0% | 15% | -1 | -17% | -21%
CC1=NN(c2ccc(C(=O)O)cc2)C(=O)/C1=C/c1ccc(-c2ccccc2F)o1 | . | . | -1% | . | . | .
Cc1nnc(Sc2cc(NCCCO)c([N+](=O)[O-])c3nonc23)s1 | 13µM* | -20% | -17% | -78* | 79µM* | ?
CCc1nc2ccc(C(=O)Nc3ccc(NC(C)=O)cc3)cc2nc1CC | 13% | 0% | 25% | -5 | 1% | -26%
Cc1oc(-c2nc(C#N)c(N(C)C)o2)cc1S(=O)(=O)N(C)Cc1ccccc1 | . | . | . | . | . | 21%
CCN1CCCC1CNCc1cccc(OC)c1OCc1ccccc1 (centres undefined) | 0% | 5% | -5% | 3 | -10% | 1%
O=C(N/N=C/c1ccoc1)c1cc(Br)ccc1O | 89µM* | ? | 20µM* | ? | ? | ?
CC(=O)c1cccc(NC(=O)C(C)Oc2ccc3ccc(=O)oc3c2)c1 (centres undefined) | . | . | . | . | . | 0%
